Results as given in PubChem BioAssay (NCI).
About 79,000 compounds went through this panel and 15% of them were active in at least one assay; those are over-represented in the sample as a whole. Activity calls are given as the source filed them. Rule as the data show it: active = growth inhibition above about 70%; inactive = the rest.

Assays:
[1] = NCI Yeast Anticancer Drug Screen. Data for the rad52 strain (AID 147);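 also: 0% = growth of vehicle-treated control cultures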; details: S. cerevisiae rad52 mutant growth inhibition, active compounds read high
In short: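 DNA repair-defective yeast; compound exposure; growth scored against vehicle controls.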

[2] = NCI Yeast Anticancer Drug Screen. Data for the wt1 strain (AID 149);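 also: 0% = growth of vehicle-treated wt1 cultures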; details: S. cerevisiae wt1 strain (SPY 50644) growth inhibition, active compounds read high
In short: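 The wt1 strain was treated with compounds, and growth was compared with vehicle-treated cultures to give inhibition.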

[3] = NCI Yeast Anticancer Drug Screen. Data for the rad50EPP+ strain (AID 151);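 also: 0% = growth of vehicle-treated control cultures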; details: S. cerevisiae rad50 mutant strain, active compounds read high
In short: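 rad50EPP+ yeast treated with test compounds. Readout: growth vs vehicle control.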

[4] = NCI Yeast Anticancer Drug Screen. Data for the mgt1 strain (AID 153); details: S. cerevisiae mgt1 mutant growth inhibition, active compounds read high
In short: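 Growth inhibition relative to vehicle controls was scored for the mgt1 yeast strain after compound exposure.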

[5] = NCI Yeast Anticancer Drug Screen. Data for the rad50 strain (AID 155);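 also: 0% = growth of vehicle-only cultures of the same strain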; details: S. cerevisiae rad50 strain growth inhibition, active compounds read high
In short: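 Cells are treated with compound, grown, and their growth is then scored against vehicle-only cultures of the same repair-deficient yeast strain.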

[6] = NCI Yeast Anticancer Drug Screen. Data for the mec2-1 strain (AID 157); details: S. cerevisiae mec2-1 strain, active compounds read high
In short: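 Growth inhibition is read against vehicle-treated controls after compound exposure of the mec2-1 yeast strain, which is defective in DNA damage repair or cell cycle control.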

[7] = NCI Yeast Anticancer Drug Screen. Data for the rad14 strain (AID 159);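 also: 0% = growth of vehicle-treated control cultures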; details: S. cerevisiae rad14 strain growth inhibition, active compounds read high
In short: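 Readout: yeast growth inhibition, referenced to vehicle-only cultures. Strain bears a defined alteration in DNA damage repair.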

[8] = NCI Yeast Anticancer Drug Screen. Data for the sgs1 mgt1 strain (AID 161);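 also: 0% = growth of cultures given vehicle only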; details: S. cerevisiae sgs1 mgt1 strain, active compounds read high
In short: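 Growth of a repair-deficient yeast mutant was monitored after compound treatment and expressed as inhibition relative to vehicle-treated cultures.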

[9] = NCI Yeast Anticancer Drug Screen. Data for the CLN2oe strain (AID 163);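 also: 0% = growth of vehicle-only control cultures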; details: S. cerevisiae CLN2oe strain, active compounds read high
In short: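 Compound-treated yeast; growth vs vehicle ctrl = % inhibition. Genetically altered strain (cell-cycle control).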

[10] = NCI Yeast Anticancer Drug Screen. Data for the cln2 rad14 strain (AID 165);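 also: 0% = growth equal to vehicle treated cultures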; details: S. cerevisiae cln2 rad14 strain, active compounds read high
In short: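 Growth inhibition, relative to vehicle-treated controls, is the read-out. The test organism is a yeast strain with defined genetic alterations, cln2 rad14.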

[11] = NCI Yeast Anticancer Drug Screen. Data for the bub3 strain (AID 167); details: S. cerevisiae bub3 mutant strain, active compounds read high
In short: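 Part of a panel of yeast mutants defective in DNA damage repair or cell cycle regulation. Each strain is grown with compound, and inhibition is calculated relative to solvent-treated cultures.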

[12] = NCI Yeast Anticancer Drug Screen. Data for the wt2 strain (AID 169);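 also: 0% = growth of vehicle-treated yeast cultures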; details: S. cerevisiae wt2 strain growth inhibition, active compounds read high
In short: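 Compound exposure of yeast; growth compared with vehicle controls; inhibition reported.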

[13] = NCI Yeast Anticancer Drug Screen. Data for the mlh1 strain (AID 171);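 also: 0% = growth of vehicle-treated control cultures of the same strain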; details: S. cerevisiae mlh1 strain growth inhibition, active compounds read high
In short: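 Compounds are applied to a genetically altered yeast strain, and its growth is compared with that of vehicle-treated cultures to give percent inhibition.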

[14] = NCI Yeast Anticancer Drug Screen. Data for the sgs1 strain (AID 173);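 also: 0% = growth of vehicle-only control cultures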; details: S. cerevisiae sgs1 mutant, active compounds read high
In short: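 Compounds applied to genetically altered yeast; growth compared with vehicle-treated cultures to give % inhibition.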

[15] = NCI Yeast Anticancer Drug Screen. Data for the mlh1 rad18 strain (AID 175); details: S. cerevisiae mlh1 rad18 strain growth inhibition, active compounds read high
In short: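 Cells of a genetically altered yeast strain, deficient in DNA damage repair, were treated with compound. Their growth was then compared with that of vehicle-treated cultures to give inhibition.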

[16] = NCI Yeast Anticancer Drug Screen. Data for the rad18 strain (AID 177); details: S. cerevisiae rad18 mutant growth inhibition, active compounds read high
In short: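 Compounds are applied to a repair-deficient yeast strain, and growth is compared with that of vehicle-treated cultures to give percent inhibition.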

[17] = at 5.0 µM (retest, dose inferred, filed as 0.5)
[18] = at 50.0 µM (retest, dose inferred, filed as 5.0)

Measured: growth inhibition

S=P(N1CC1)(N1CC1)N1CC1
inactive: [1]; at 1.2 µM -1% | [1]; at 3.7 µM 2% | [1]; at 11.0 µM 3% | [1]; at 33.0 µM 4% | [1]; at 100.0 µM 16% | [2]; at 1.2 µM -3% | [2]; at 3.7 µM -3% | [2]; at 11.0 µM -2% | [2]; at 33.0 µM -2% | [2]; at 100.0 µM -22% | [3]; at 1.2 µM -4% | [3]; at 3.7 µM -5% | [3]; at 11.0 µM -4% | [3]; at 33.0 µM 7% | [3]; at 100.0 µM 34% | [4]; at 1.2 µM -5% | [4]; at 3.7 µM -2% | [4]; at 11.0 µM -1% | [4]; at 33.0 µM -1% | [4]; at 100.0 µM -1% | [5]; at 1.2 µM -3% | [5]; at 3.7 µM 0% | [5]; at 11.0 µM 4% | [5]; at 33.0 µM 6% | [5]; at 50.0 µM 28.6% | [5]; at 100.0 µM 23% | [6]; at 1.2 µM -5% | [6]; at 3.7 µM -3% | [6]; at 11.0 µM -1% | [6]; at 33.0 µM -2% | [6]; at 50.0 µM -0.7% | [6]; at 100.0 µM 5% | [7]; at 1.2 µM 0% | [7]; at 3.7 µM 3% | [7]; at 11.0 µM 5% | [7]; at 33.0 µM 9% | [7]; at 100.0 µM 20% | [8]; at 50.0 µM 30.1% | [9]; at 1.2 µM -4% | [9]; at 3.7 µM 0% | [9]; at 11.0 µM -6% | [9]; at 33.0 µM -10% | [9]; at 100.0 µM -3% | [10]; at 50.0 µM 6.4% | [11]; at 1.2 µM -3% | [11]; at 3.7 µM -2% | [11]; at 11.0 µM 0% | [11]; at 33.0 µM -6% | [11]; at 50.0 µM 13.8% | [11]; at 100.0 µM -11% | [12]; at 1.2 µM -1% | [12]; at 3.7 µM -2% | [12]; at 11.0 µM -2% | [12]; at 33.0 µM -17% | [12]; at 100.0 µM 2% | [13]; at 1.2 µM 0% | [13]; at 3.7 µM -1% | [13]; at 11.0 µM -2% | [13]; at 33.0 µM 1% | [13]; at 100.0 µM 7% | [14]; at 1.2 µM -2% | [14]; at 3.7 µM -4% | [14]; at 11.0 µM -2% | [14]; at 33.0 µM 3% | [14]; at 100.0 µM 20% | [15]; at 50.0 µM -2.75% | [16]; at 1.2 µM -3% | [16]; at 3.7 µM -1% | [16]; at 11.0 µM 6% | [16]; at 33.0 µM 24%
active: [16]; at 100.0 µM 78%

CC1CCC2(C(=O)O)CCC3(C)C(=CCC4C5(C)CC(O)C(O)C(C)(CO)C5C(O)CC43C)C2C1C (centres undefined)
inactive: [1]; at 1.2 µM -23% | [1]; at 3.7 µM -25% | [1]; at 11.0 µM -28% | [1]; at 33.0 µM -15% | [2]; at 1.2 µM -17% | [2]; at 3.7 µM -20% | [2]; at 11.0 µM -17% | [2]; at 33.0 µM -3% | [3]; at 1.2 µM 0% | [3]; at 3.7 µM -7% | [3]; at 11.0 µM -2% | [3]; at 33.0 µM 3% | [3]; at 100.0 µM 33% | [4]; at 1.2 µM -34% | [4]; at 3.7 µM -34% | [4]; at 11.0 µM -32% | [4]; at 33.0 µM -36% | [4]; at 100.0 µM 47% | [5]; at 1.2 µM 13% | [5]; at 3.7 µM -20% | [5]; [17] 54% | [5]; at 11.0 µM -20% | [5]; at 33.0 µM -28% | [5]; at 100.0 µM 63% | [6]; at 1.2 µM -15% | [6]; at 3.7 µM -6% | [6]; [17] -1% | [6]; at 11.0 µM -17% | [6]; at 33.0 µM -15% | [7]; at 1.2 µM -13% | [7]; at 3.7 µM -13% | [7]; at 11.0 µM -4% | [7]; at 33.0 µM 6% | [8]; [17] 16% | [10]; [17] 20% | [10]; at 50.0 µM 39.1% | [11]; at 1.2 µM -5% | [11]; at 3.7 µM -2% | [11]; [17] 16% | [11]; at 11.0 µM -1% | [11]; at 33.0 µM 13% | [12]; at 1.2 µM -2% | [12]; at 3.7 µM -2% | [12]; at 11.0 µM -1% | [12]; at 33.0 µM 21% | [13]; at 1.2 µM -29% | [13]; at 3.7 µM -8% | [13]; at 11.0 µM -20% | [13]; at 33.0 µM -2% | [14]; at 1.2 µM -4% | [14]; at 3.7 µM 9% | [14]; at 11.0 µM -10% | [14]; at 33.0 µM -17% | [15]; [17] 41% | [15]; at 50.0 µM 58.7% | [16]; at 1.2 µM -43% | [16]; at 3.7 µM -47% | [16]; at 11.0 µM -42% | [16]; at 33.0 µM -61%
active: [1]; at 100.0 µM 81% | [2]; at 100.0 µM 80% | [5]; [18] 88% | [5]; at 50.0 µM 76.9% | [6]; [18] 90% | [6]; at 50.0 µM 82.3% | [6]; at 100.0 µM 75% | [7]; at 100.0 µM 85% | [8]; [18] 70% | [8]; at 50.0 µM 78.7% | [10]; [18] 77% | [11]; [18] 93% | [11]; at 50.0 µM 88.9% | [11]; at 100.0 µM 95% | [12]; at 100.0 µM 96% | [13]; at 100.0 µM 95% | [14]; at 100.0 µM 95% | [15]; [18] 78% | [16]; at 100.0 µM 87%
